Assay outcomes from PubChem BioAssay.
Shown is part of a subset that was picked to be rich in hits.
nsP2pro primary: inhibitors of chikungunya virus nsP2 protease | Q8JUX6 | FRET peptide cleavage, nsP2pro, fluorescence 1 h | Potency, µM (doses to about 24.9 µM), for the others: at the highest dose activity change, negative = inhibition, most hits filed as inhibitors | 1.1% of 31,000 active; note: nearly all actives have a fitted effect of over 60% in size
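Purified recombinant nsP2pro (150 nM final) in 10 mM Tris-HCl pH 8.0 with 0.01% Tween 20 was preincubated 15 min at room temperature with compound (7 concentrations, up to 25 uM). FRET peptide 2 substrate (2.5 uM final) was then added; fluorescence was read after 1 h.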
CHIKV nsP2 cell: secondary cell-based test for CHIKV nsP2 protease inhibitors; shares compounds with nsP2pro primary; Potency, µM (series often up to 51.1 µM), inactives show top-dose activity change, negative = inhibition, most hits filed as inhibitors; 10% of 450 active; cell-based CHIKV nsP2 protease reporter assay; AID 1964100; note: nearly all actives have a fitted effect of over 70% in size
NSP2 full ctr: selectivity test for CHIKV nsP2 protease inhibitors: full-length NSP2. 39% of 410 active. Potency, µM (titrated, usually from 50.7 µM), without a hit: at the highest dose activity change, negative = inhibition, most hits filed as inhibitors. Full-length CHIKV NSP2 protease enzymatic counterscreen. shares compounds with nsP2pro primary. AID 1964101; note: nearly all actives have a fitted effect of over 65% in size
Furin counterscr: inhibits human furin in a CHIKV nsP2 protease selectivity counterscreen | shares compounds with nsP2pro primary | Recombinant human furin enzymatic counterscreen, fluorogenic substrate | Potency, µM (titrated, usually from 50.6 µM), for inactives: top-dose activity change, negative = inhibition, usual class: inhibitors | 6% of 410 active
nsP2 NS23 pep: selectivity test for CHIKV nsP2 protease inhibitors: endogenous NS2/3 peptide; 34% of 410 active; shares compounds with nsP2pro primary; Potency, µM (series often up to 51 µM), inactives show at the top dose activity change, negative = inhibition, actives largely listed as inhibitors; Purified CHIKV nsP2 protease, endogenous NS2/3 peptide cleavage; AID 1964103; note: nearly all actives have a fitted effect of over 55% in size
Papain counter: selectivity counter-screen for CHIKV nsP2 protease inhibitors: papain; shares compounds with nsP2pro primary; purified papain protease activity, enzymatic inhibition; Potency, µM (doses to about 51 µM), without a hit: at the top dose activity change, negative = inhibition, usual class: inhibitors; AID 1964104; 5% of 410 active
nsP2pro conf qHTS: CHIKV nsP2 protease inhibition, confirmatory qHTS | shares compounds with nsP2pro primary | CHIKV nsP2 protease enzymatic activity, qHTS | Potency, µM (top dose mostly 25.5 µM), inactives show top-dose activity change, negative = inhibition, most hits filed as inhibitors | 43% of 410 active | AID 1964105; note: nearly all actives have a fitted effect of over 75% in size
HCV NS3 4A cs: selectivity counter-screen for CHIKV nsP2 protease inhibitors: HCV NS3/4A. shares compounds with nsP2pro primary. HCV NS3/4A protease biochemical counterscreen. Potency, µM (titrated, usually from 50.9 µM), hits mostly inhibitors. 20% of 410 active. AID 1964106; note: nearly all actives have a fitted effect of over 55% in size
Starred values were filed as active, the others as inactive; i = inactive; ? = inconclusive; ! = not active in a repeat; [ ] = another dose, or the depositor's remark. Calls come from the whole dose curve. % is set by controls: 0 for no effect and ±100 for the full control effect; potency is the fitted concentration of half-maximal effect.

SMILES	nsP2pro primary	others
NC(=O)NCCCC(NC(=O)Cc1ccccc1)C(=O)O (configuration not stated)	-4.4%
CCOc1ccc(CCNC(=O)c2cc3ccncc3n2Cc2cccc(C)n2)cc1OCC	i
OCCc1ccc(O[C@@H]2O[C@H](CO)[C@@H](O)[C@H](O)[C@H]2O)cc1	-6.0%
C[C@H](C(=O)NC1CCCC1)N(C(=O)Cn1nnc(-c2ccc3c(c2)OCO3)n1)C1CCCCC1	3.6%
CC(=O)Nc1ccc(NC(=O)CCC(=O)c2ccc(C)cc2)cc1	-6.6%
O=C(O)C1CCc2cc(C3CCCCC3)c(Cl)cc21 (configuration not stated)	6.0%
CC(C)(C)c1ccc(CN2CC3(COCC2=O)CN(c2cnccn2)C3)cc1	i
CNc1oc(-c2c[nH]c3ccccc23)nc1C#N	i
O=C(NCc1cccnc1)c1cc(CN2CCC(Cc3ccccc3)CC2)on1	i
O=C(Nc1ccc(N2CCN(c3ccc(F)cc3)CC2)c(C(=O)O)c1)c1cccs1	?	CHIKV nsP2 cell=35.8%;NSP2 full ctr=5.17µM*;Furin counterscr=-17.3%;nsP2 NS23 pep=13µM*;Papain counter=-3.0%;nsP2pro conf qHTS=7.98µM*;HCV NS3 4A cs=4.11µM*
CCOC(=O)C(Cc1ccccc1)NC(=O)Cn1nnc(-c2ccc(C)cc2)n1 (configuration not stated)	-19.6%
O=c1c(NS(=O)(=O)c2cccc(F)c2)ccc2n1C[C@H]1C[C@@H]2CN(S(=O)(=O)c2ccccc2)C1	17.8%
Cc1ccc(S(=O)(=O)c2ncccc2[N+](=O)[O-])cc1	?	CHIKV nsP2 cell=3.66µM*;NSP2 full ctr=?;Furin counterscr=-6.0%;nsP2 NS23 pep=9.19µM*;Papain counter=-5.5%;nsP2pro conf qHTS=7.98µM*;HCV NS3 4A cs=i
N#Cc1ccc(-c2ccc(CNc3ccc(N4CCOCC4)cc3)o2)cc1	-19.7%
Cc1ccnc(NC(=S)N2CCc3cc(C(F)(F)F)ccc3C2)c1	i
CCOC(=O)c1c2c3c(cccc3[nH]c1=O)C(=O)c1ccccc1-2	?	CHIKV nsP2 cell=6.0%;NSP2 full ctr=3.8%;Furin counterscr=-3.6%;nsP2 NS23 pep=i;Papain counter=-15.4%;nsP2pro conf qHTS=7.0%;HCV NS3 4A cs=i
CCc1ccc(NC(=O)Cn2c(=O)c3cc(Cl)ccc3n3nncc23)cc1	-14.9%
C=C1C(=O)O[C@@H]2CC(C)=C([C@@H](C)CCCO)[C@@H](OC(=O)C(C)C)[C@H]12	47.8%
Cc1cc(C)nc(NC(=S)N2CCN(c3ccc(F)cc3F)CC2)c1	-10.3%
O=C1Nc2cc(Cl)ccc2/C1=C\c1cc(Cl)c(O)c(Cl)c1	i
CC1CCc2c(sc(NC(=O)COc3ccccc3)c2C(=O)Nc2ccccc2Cl)C1 (configuration not stated)	-2.9%
CCCCOC(=O)C(=O)Nc1cccc(-c2nn[nH]n2)c1	-1.3%
Cc1ccnc(NC(=S)NCCN(C)c2cccc(C(F)(F)F)c2)c1	-0.8%
CC(C)n1cc(-c2ccc(Oc3ccccc3)cc2)c2c(N)ncnc21	3.5%
O=C(/C=C/c1ccc(O)c(O)c1)O[C@@H](C(=O)O)[C@@H](OC(=O)/C=C/c1ccc(O)c(O)c1)C(=O)O	40.0%
SMILES	nsP2pro primary	others
O=C(CN1C(=O)N/C(=C\c2cccn2-c2cccc(C(=O)O)c2)C1=O)Nc1ccc(Cl)cc1	i
CC(C)c1cc2c(c(O)c1O)[C@@]13CCCC(C)(C)C1[C@@H](O)[C@@H]2OC3=O (some centres not stated)	6.1µM*	CHIKV nsP2 cell=19.9%[33.5 µM];NSP2 full ctr=?;Furin counterscr=-5.7%[33.5 µM];nsP2 NS23 pep=?;Papain counter=-9.0%[33.5 µM];nsP2pro conf qHTS=6.21µM*;HCV NS3 4A cs=i
O=C1CCCC2=C1C(c1cccnc1Cl)N=C(Nc1nc3ccccc3o1)N2 (configuration not stated)	-3.2%
COC(=O)CCSC/C=C(\C)CCn1cc(CCc2ccc(-c3ccccc3)cc2)nn1	-10.4%
CC1(C)SCCN(S(=O)(=O)c2ccc(OCC#CCO)cc2)[C@H]1C(=O)NO	?	CHIKV nsP2 cell=-13.2%;NSP2 full ctr=?;Furin counterscr=-2.5%;nsP2 NS23 pep=2.3%;Papain counter=-3.1%;nsP2pro conf qHTS=?;HCV NS3 4A cs=i
CNC(=O)Oc1ccc2c(c1)[C@]1(C)CCN(C)[C@@H]1N2C	4.42µM*!	CHIKV nsP2 cell=-3.8%;NSP2 full ctr=-18.8%;Furin counterscr=-1.9%;nsP2 NS23 pep=-16.2%;Papain counter=-7.8%;nsP2pro conf qHTS=?;HCV NS3 4A cs=i
CC1CCN(CCNC(=O)c2cc3cn(C(C)C)cc3s2)CC1	4.7%
CCc1noc(-c2cn(C3CCCN(C(=O)c4ccc(C(C)(C)C)cc4)C3)nn2)n1 (configuration not stated)	1.6%
COc1cc(N(C)CCN(C)C)c(N)cc1Nc1nccc(-c2cn(C)c3ccccc23)n1	98.2%
c1nc(NCCc2cnc[nH]2)c2cc(-c3ccoc3)ccc2n1	4.2%
O=C(NC[C@H]1OC[C@@H](NCc2ccccc2O)[C@@H]1O)c1ccc(F)cc1	3.9%[39.2 µM]
CC1(C)Oc2ncnc(N)c2N=C1c1ccc(C23CCC(CC(=O)O)(CC2)CC3)cc1	-7.6%
CC(C)(C)CC(=O)N1C[C@@H](CO)[C@@H]2Oc3ccc(Cl)cc3[C@@H]21	-11.4%
